This is an account of results in PubChem BioAssay (EPA / NIEHS).

Assay [1] addresses human Protein Tyrosine Phosphatase Non-receptor Type 6 (PTPN6), PTPN6 (gene 5777) (UniProt P29350). Description: NVS_ENZ_hPTPN6: NovaScreen (NVS) Enzymatic Assay for human Protein Tyrosine Phosphatase Non-receptor Type 6 (PTPN6) (AID 2283210). An outline of the steps: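 Cell-free assay with recombinant PTPN6 expressed in SF9 cells, fluorescent substrate, product separated from substrate by electrophoretic mobility shift; read 1.33 hours after dosing. Primary screen in duplicate at 25 uM, actives retested in concentration series; DMSO baseline.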

In assay [2] the target is human Tyrosine Protein Kinase Receptor Tie-2 (Tie2), TEK (gene 7010) (UniProt Q02763). Description: NVS_ENZ_hTie2: NovaScreen (NVS) Enzymatic Assay for human Tyrosine Protein Kinase Receptor Tie-2 (Tie2) (AID 2283225). An outline of the steps: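 Recombinant human Tie2 kinase activity was read cell-free by fluorescence with electrophoretic mobility shift, 1 hour after dosing. The screen used 25 uM in duplicate, then concentration-response up to 50 uM. Signal loss was scored against DMSO.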
Sequence of human Tyrosine Protein Kinase Receptor Tie-2 (Tie2), TEK (gene 7010) (Q02763 whole entry, looked up): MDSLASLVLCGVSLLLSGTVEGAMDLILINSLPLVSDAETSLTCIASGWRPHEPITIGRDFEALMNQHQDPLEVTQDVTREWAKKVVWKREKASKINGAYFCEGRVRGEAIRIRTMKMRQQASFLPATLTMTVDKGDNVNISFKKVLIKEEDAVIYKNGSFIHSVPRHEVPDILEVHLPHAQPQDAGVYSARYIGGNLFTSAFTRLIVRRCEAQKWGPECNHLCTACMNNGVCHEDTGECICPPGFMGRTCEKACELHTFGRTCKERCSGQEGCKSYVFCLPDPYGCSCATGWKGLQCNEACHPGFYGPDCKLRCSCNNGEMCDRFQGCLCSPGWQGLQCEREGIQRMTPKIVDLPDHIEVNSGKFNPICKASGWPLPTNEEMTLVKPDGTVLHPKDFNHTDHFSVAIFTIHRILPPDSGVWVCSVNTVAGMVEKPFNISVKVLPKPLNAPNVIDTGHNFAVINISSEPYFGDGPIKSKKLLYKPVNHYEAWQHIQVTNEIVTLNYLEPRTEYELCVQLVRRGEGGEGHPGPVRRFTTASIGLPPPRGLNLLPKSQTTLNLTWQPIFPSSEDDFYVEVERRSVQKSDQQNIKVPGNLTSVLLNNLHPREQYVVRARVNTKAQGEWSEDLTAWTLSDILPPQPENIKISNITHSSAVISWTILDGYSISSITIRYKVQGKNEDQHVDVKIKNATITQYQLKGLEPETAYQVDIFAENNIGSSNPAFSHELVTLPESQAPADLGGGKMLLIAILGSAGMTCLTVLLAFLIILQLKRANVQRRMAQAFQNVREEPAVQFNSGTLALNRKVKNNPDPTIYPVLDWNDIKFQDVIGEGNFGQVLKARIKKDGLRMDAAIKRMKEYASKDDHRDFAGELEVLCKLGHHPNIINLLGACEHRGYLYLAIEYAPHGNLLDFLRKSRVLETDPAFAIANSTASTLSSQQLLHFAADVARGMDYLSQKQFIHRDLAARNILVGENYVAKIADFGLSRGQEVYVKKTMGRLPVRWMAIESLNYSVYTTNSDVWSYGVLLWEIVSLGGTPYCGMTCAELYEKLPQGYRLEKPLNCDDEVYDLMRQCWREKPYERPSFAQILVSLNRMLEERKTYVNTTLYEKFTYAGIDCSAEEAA

Assay [3] concerns the target human Vascular Endothelial Growth Factor Receptor 3 (VEGFR3), FLT4 (gene 2324) (UniProt P35916). As to the kind of experiment: NVS_ENZ_hVEGFR3: NovaScreen (NVS) Enzymatic Assay for human Vascular Endothelial Growth Factor Receptor 3 (VEGFR3) (AID 2283229). An outline of the steps: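 Cell-free recombinant VEGFR3 kinase reaction with fluorescent substrate, read 1 h after dosing by electrophoretic mobility shift separation of substrate and product. Single-concentration duplicate screen at 25 uM, then concentration-response up to 50 uM; loss of activity versus DMSO.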

Assay [4] addresses human Vascular Endothelial Growth Factor Receptor 2 (VEGFR2), KDR (gene 3791) (UniProt P35968). As to the kind of experiment: NVS_ENZ_hVEGFR2: NovaScreen (NVS) Enzymatic Assay for human Vascular Endothelial Growth Factor Receptor 2 (VEGFR2) (AID 2283230). An outline of the steps:
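Cell-free recombinant VEGFR2 kinase, fluorescent substrate with electrophoretic mobility-shift separation; read 1 h after dosing. Screened at 25 uM in duplicate, hits to concentration-response up to 50 uM; loss-of-signal versus DMSO.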

The target of assay [5] is human Sirtuin 1 (SIRT1), SIRT1 (gene 23411) (UniProt Q96EB6). As to the kind of experiment: NVS_ENZ_hSIRT1: NovaScreen (NVS) Enzymatic Assay for human Sirtuin 1 (SIRT1) (AID 2283219). An outline of the steps:
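Cell-free recombinant SIRT1 with a fluorescent substrate; substrate and product separated by electrophoretic mobility shift and read by fluorescence intensity, 1 h after dosing. Primary screen at 25 uM in duplicate; hits re-run in concentration-response up to 50 uM, relative to DMSO.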

For assay [6], the target named is human Sirtuin 3 (SIRT3), SIRT3 (gene 23410) (UniProt Q9NTG7). Description: NVS_ENZ_hSIRT3: NovaScreen (NVS) Enzymatic Assay for human Sirtuin 3 (SIRT3) (AID 2283222). An outline of the steps:
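Cell-free enzyme assay with recombinant protein and fluorescent substrate, product separated by electrophoretic mobility shift; read 1 hour after dosing. Screened in duplicate at 25 uM, then singleton concentration-response up to 50 uM; loss of signal versus DMSO.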

Assay [7] addresses rat Adenylate Cyclase, Forskolin Stimulated, Adcy5 (gene 64532) (UniProt Q04400). Description: NVS_ENZ_rACFSKBinding: NovaScreen (NVS) Enzymatic Assay for rat Adenylate Cyclase, Forskolin Stimulated (AID 2283232). An outline of the steps: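 Rat forebrain membrane preparation, cell-free, read 1 h after dosing by filter-based scintillation counting. Primary screen in duplicate at 25 uM; actives (e.g. ≥30% inhibition) rerun in concentration-response up to 50 uM; fit versus DMSO.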

Assay [8] concerns the target human Protein Tyrosine Phosphatase Non-receptor Type 9 (PTPN9), PTPN9 (gene 5780) (UniProt P43378). Description: NVS_ENZ_hPTPN9: NovaScreen (NVS) Enzymatic Assay for human Protein Tyrosine Phosphatase Non-receptor Type 9 (PTPN9) (AID 2283209). An outline of the steps:
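Sf9-expressed enzyme in a cell-free assay, fluorescence read 1.33 h after dosing with mobility-shift separation of substrate and product. Tested at 25 uM in duplicate, then up to 50 uM; signal loss versus DMSO.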

The target of assay [9] is human Protein Tyrosine Phosphatase Receptor Type B (PTPRB), PTPRB (gene 5787) (UniProt P23467). As to the kind of experiment: NVS_ENZ_hPTPRB: NovaScreen (NVS) Enzymatic Assay for human Protein Tyrosine Phosphatase Receptor Type B (PTPRB) (AID 2283211). An outline of the steps:
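Recombinant human PTPRB with a fluorescent substrate, product separated by electrophoretic mobility shift; read 1 h after dosing. Primary screen in duplicate at 25 uM; actives then retested in concentration series; loss of signal versus DMSO.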

The target in assay [10] is human Raf-1 Proto-Oncogene, serine/threonine Kinase (RAF1), RAF1 (gene 5894) (UniProt P04049). As to the kind of experiment: NVS_ENZ_hRAF1: NovaScreen (NVS) Enzymatic Assay for human Raf-1 Proto-Oncogene, serine/threonine Kinase (RAF1) (AID 2283216). An outline of the steps:
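Cell-free recombinant kinase with specific fluorescent substrate, product separated by electrophoretic mobility shift; read 1 h after dosing. Primary screen at 25 uM in duplicate; hits then run in concentration-response up to 50 uM, fitted as loss of signal versus DMSO.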

The target in assay [11] is sheep Cyclooxygenase-2 (Cox2), PTGS2 (gene 443460) (UniProt P79208). As to the kind of experiment: NVS_ENZ_oCOX2: NovaScreen (NVS) Enzymatic Assay for sheep Cyclooxygenase-2 (Cox2) (AID 2283231). An outline of the steps: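 Ovine placental enzyme, cell-free; chemical added, 0.66 h, absorbance (colorimetric). Screen 25 uM in duplicate; ≥threshold hits titrated, top 50 uM. Inhibition = signal loss vs DMSO.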

In assay [12] the target is human Protein Tyrosine Phosphatase Receptor Type M (PTPRM), PTPRM (gene 5797) (UniProt P28827). Description: NVS_ENZ_hPTPRM: NovaScreen (NVS) Enzymatic Assay for human Protein Tyrosine Phosphatase Receptor Type M (PTPRM) (AID 2283215). An outline of the steps: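 Cell-free recombinant PTPRM with fluorogenic substrate; product separated from substrate by electrophoretic mobility shift and read by fluorescence, 1.33 h after dosing. Primary screen single concentration (25 uM) in duplicate; actives retested in concentration series; loss of signal versus DMSO.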

Assay [13] addresses human Sirtuin 2 (SIRT2), SIRT2 (gene 22933) (UniProt Q8IXJ6). As to the kind of experiment: NVS_ENZ_hSIRT2: NovaScreen (NVS) Enzymatic Assay for human Sirtuin 2 (SIRT2) (AID 2283217). An outline of the steps: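 Cell-free recombinant human SIRT2, fluorescent substrate with product separated by electrophoretic mobility shift, 1 hr. Screened in duplicate at 25 uM; hits rerun singly in concentration-response up to 50 uM, relative to DMSO.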

Assay [14] addresses human Vascular Endothelial Growth Factor Receptor 1 (VEGFR1), FLT1 (gene 2321) (UniProt P17948). As to the kind of experiment: NVS_ENZ_hVEGFR1: NovaScreen (NVS) Enzymatic Assay for human Vascular Endothelial Growth Factor Receptor 1 (VEGFR1) (AID 2283226). An outline of the steps:
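Cell-free assay of recombinant human VEGFR1 kinase with substrate, measured 1 h after dosing; fluorescence with electrophoretic mobility-shift separation of substrate and product, referenced to DMSO; primary screen at 25 uM in duplicate, actives then run in concentration series.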

Assay [15] concerns the target human Rho Associated Coiled-coil Containing Protein Kinase 1 (ROCK1), ROCK1 (gene 6093) (UniProt Q13464). As to the kind of experiment: NVS_ENZ_hROCK1: NovaScreen (NVS) Enzymatic Assay for human Rho Associated Coiled-coil Containing Protein Kinase 1 (ROCK1) (AID 2283214). An outline of the steps: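 Cell-free recombinant human ROCK1 activity assay; fluorescent substrate and product separated by electrophoretic mobility shift, read 1 h after dosing. Screened in duplicate at 25 uM; loss of signal versus DMSO baseline scored as inhibition.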

The target in assay [16] is human Protein Tyrosine Phosphatase Receptor Type F (PTPRF), PTPRF (gene 5792) (UniProt P10586). As to the kind of experiment: NVS_ENZ_hPTPRF: NovaScreen (NVS) Enzymatic Assay for human Protein Tyrosine Phosphatase Receptor Type F (PTPRF) (AID 2283213). An outline of the steps: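 Cell-free fluorescence enzyme assay with recombinant protein and substrate; product separated by electrophoretic mobility shift. Read 1 h after dosing, single 25 uM duplicate screen, then concentration-response up to 50 uM; loss of signal vs DMSO.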

Assay [17] has as its target human Tropomyosin Receptor Kinase A (TRKA), NTRK1 (gene 4914) (UniProt P04629). As to the kind of experiment: NVS_ENZ_hTrkA: NovaScreen (NVS) Enzymatic Assay for human Tropomyosin Receptor Kinase A (TRKA) (AID 2283224). An outline of the steps:
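Recombinant human TrkA activity read after 1 h by fluorescence with electrophoretic mobility shift separating substrate and product. Primary screen in duplicate at 25 uM; actives were rerun in concentration-response up to 50 uM. Loss of signal versus DMSO.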

Structures are written as SMILES. Inconclusive results are not listed. Activity calls are given as the source filed them. How the source made its calls: active means hit-call score of the fitted dose curve at least 0.9, where 1 is the maximum; inconclusive means response in the unintended direction; inactive means score below 0.9.

Sequence of human Raf-1 Proto-Oncogene, serine/threonine Kinase (RAF1), RAF1 (gene 5894) (P04049 whole entry, looked up): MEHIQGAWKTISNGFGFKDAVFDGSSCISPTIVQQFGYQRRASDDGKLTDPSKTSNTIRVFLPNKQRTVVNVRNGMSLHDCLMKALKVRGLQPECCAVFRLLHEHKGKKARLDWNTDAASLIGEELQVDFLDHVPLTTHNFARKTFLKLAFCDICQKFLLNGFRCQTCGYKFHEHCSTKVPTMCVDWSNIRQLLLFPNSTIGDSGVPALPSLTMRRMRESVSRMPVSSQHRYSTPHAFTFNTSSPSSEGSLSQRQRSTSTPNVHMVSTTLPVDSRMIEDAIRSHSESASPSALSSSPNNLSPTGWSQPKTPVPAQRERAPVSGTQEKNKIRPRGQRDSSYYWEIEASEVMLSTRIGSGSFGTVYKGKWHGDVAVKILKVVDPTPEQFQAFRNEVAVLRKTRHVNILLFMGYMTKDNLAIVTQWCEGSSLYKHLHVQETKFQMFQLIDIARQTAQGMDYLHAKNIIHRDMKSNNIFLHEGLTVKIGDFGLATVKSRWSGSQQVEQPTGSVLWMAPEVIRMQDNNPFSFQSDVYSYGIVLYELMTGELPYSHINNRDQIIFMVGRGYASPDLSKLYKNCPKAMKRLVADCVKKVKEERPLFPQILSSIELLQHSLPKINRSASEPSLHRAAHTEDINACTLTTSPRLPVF
Sequence of human Sirtuin 2 (SIRT2), SIRT2 (gene 22933) (Q8IXJ6 whole entry, looked up): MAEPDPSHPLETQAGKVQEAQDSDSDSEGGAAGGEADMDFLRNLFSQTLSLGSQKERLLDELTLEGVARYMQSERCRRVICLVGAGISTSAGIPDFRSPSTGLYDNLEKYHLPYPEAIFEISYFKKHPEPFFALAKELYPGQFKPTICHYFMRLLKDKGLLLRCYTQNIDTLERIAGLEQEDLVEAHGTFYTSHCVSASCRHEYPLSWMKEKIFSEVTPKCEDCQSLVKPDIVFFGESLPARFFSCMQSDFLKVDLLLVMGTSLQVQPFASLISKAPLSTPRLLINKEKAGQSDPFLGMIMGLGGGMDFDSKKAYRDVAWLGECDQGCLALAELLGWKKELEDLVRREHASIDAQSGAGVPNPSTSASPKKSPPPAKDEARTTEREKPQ
Sequence of human Sirtuin 1 (SIRT1), SIRT1 (gene 23411) (Q96EB6 whole entry, looked up): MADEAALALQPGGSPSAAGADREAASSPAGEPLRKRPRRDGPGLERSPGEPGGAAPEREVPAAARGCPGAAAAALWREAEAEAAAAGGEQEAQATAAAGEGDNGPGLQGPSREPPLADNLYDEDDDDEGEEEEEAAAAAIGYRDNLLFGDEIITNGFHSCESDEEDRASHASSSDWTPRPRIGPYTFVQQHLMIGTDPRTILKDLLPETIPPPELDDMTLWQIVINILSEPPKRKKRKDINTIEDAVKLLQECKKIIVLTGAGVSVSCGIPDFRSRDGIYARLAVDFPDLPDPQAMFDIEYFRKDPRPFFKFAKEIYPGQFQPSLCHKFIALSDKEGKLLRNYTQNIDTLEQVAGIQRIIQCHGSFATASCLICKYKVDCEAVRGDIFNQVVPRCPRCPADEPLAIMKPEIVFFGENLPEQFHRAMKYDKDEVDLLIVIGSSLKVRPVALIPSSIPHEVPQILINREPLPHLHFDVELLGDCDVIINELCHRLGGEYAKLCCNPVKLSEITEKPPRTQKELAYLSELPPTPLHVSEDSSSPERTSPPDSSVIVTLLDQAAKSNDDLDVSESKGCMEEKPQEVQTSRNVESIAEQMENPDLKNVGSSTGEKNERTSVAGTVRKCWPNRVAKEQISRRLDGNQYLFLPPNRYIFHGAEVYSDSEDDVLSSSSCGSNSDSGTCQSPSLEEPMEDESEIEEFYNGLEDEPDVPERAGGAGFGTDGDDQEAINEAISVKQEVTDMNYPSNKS
Sequence of human Vascular Endothelial Growth Factor Receptor 3 (VEGFR3), FLT4 (gene 2324) (P35916 whole entry, looked up): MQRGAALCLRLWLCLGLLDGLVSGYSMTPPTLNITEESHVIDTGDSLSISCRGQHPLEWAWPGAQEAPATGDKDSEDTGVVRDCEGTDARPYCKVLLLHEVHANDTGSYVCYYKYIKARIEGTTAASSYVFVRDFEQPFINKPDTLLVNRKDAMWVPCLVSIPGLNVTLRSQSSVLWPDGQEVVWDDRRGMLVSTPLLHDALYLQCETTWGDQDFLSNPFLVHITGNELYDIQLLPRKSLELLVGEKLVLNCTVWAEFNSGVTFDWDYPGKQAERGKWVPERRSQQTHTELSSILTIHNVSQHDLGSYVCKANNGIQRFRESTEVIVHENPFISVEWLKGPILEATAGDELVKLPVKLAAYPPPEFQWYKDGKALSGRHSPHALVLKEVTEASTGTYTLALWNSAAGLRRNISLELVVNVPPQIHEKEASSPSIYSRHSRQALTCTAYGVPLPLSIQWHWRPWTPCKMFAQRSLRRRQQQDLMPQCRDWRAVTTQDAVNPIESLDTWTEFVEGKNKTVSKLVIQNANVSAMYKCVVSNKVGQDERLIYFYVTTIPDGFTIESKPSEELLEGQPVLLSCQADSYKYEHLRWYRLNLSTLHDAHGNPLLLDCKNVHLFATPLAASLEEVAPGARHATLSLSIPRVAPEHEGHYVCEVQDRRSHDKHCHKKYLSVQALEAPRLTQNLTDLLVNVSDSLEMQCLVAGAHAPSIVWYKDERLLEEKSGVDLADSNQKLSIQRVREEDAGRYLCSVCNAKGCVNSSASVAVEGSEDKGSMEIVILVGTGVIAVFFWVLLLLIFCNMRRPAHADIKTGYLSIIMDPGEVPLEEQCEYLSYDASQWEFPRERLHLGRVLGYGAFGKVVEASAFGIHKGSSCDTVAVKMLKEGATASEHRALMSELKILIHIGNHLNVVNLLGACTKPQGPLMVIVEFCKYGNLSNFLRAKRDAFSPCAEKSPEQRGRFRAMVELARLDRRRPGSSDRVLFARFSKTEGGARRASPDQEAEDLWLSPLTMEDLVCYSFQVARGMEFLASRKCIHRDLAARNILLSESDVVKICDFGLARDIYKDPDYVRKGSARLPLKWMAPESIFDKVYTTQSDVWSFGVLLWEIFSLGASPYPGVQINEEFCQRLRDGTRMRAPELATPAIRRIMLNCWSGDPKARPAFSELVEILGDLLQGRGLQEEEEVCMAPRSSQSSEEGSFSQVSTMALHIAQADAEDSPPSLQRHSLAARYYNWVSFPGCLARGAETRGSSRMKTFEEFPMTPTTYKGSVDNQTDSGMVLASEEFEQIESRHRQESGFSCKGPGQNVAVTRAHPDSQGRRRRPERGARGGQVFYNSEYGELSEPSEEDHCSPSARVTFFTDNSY
Sequence of human Sirtuin 3 (SIRT3), SIRT3 (gene 23410) (Q9NTG7 whole entry, looked up): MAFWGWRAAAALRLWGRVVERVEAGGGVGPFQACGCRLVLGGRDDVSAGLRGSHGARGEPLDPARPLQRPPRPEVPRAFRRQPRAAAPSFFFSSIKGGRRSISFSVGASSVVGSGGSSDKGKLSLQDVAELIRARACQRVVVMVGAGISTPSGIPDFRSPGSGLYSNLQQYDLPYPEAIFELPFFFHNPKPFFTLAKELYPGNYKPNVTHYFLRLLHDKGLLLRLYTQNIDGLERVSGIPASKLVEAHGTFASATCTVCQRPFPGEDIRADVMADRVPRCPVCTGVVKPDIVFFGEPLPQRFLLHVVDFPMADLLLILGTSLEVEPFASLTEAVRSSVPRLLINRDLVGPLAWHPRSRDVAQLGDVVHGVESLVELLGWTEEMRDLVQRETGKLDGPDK

`CCOCCOC(C)=O`: the compound was called inactive in assay [1].

With `Clc1ccc(C(c2ccccc2Cl)C(Cl)(Cl)Cl)cc1` (configuration not stated), the call in assay [2], in assay [3] and in assay [4] was inactive.

As to `c1cc2ccc3cccc4ccc(c1)c2c34`, the compound was classed as inactive in assay [5], in assay [6] and in assay [3].

Take `CC(C)(c1ccccc1)c1ccc(O)cc1`: the result in assay [4] and in assay [7] was inactive.

Consider `O=C(O)C(F)(F)C(F)(F)C(F)(F)C(F)(F)C(F)(F)F`, for which the compound was called inactive in assay [8], in assay [9], in [10] and in [3].

Usually AC50 stands for the concentration at which the activity in the assay is half-maximal. Regarding `Clc1ccc(Cl)cc1`, in assay [11], the AC50 is 15.8 µM (active).

On to `Cc1cc2c3c(c1)C(c1ccccc1)=N[C@@H](NC(=O)c1ccncc1)C(=O)N3CC2`, for which the compound was called inactive in [12], in [13], in assay [6] and in assay [2].

Take `Oc1ccc(C(c2ccc(O)cc2)(C(F)(F)F)C(F)(F)F)cc1`: the compound was classed as inactive in assay [10]. Also, the AC50 in [13] is 25 µM (active); in assay [5], 38.7 µM (active); in [6] it was 42.9 µM (active); in [2] it was 36.3 µM (active).

Take `ClC1=C(Cl)[C@]2(Cl)[C@@H]3[C@@H]4C[C@@H]([C@H]5O[C@@H]45)[C@@H]3[C@@]1(Cl)C2(Cl)Cl`: the call in assay [14] was inactive.

With `CC#Cc1cc(C)nc(Nc2ccccc2)n1`, the compound was called inactive in [15].

For `O=C(O)C(F)(F)C(F)(F)C(F)(F)C(F)(F)C(F)(F)C(F)(F)C(F)(F)C(F)(F)F`, the AC50 in [8] was 25 µM (active); in assay [2] it was 6.63 µM (active). The compound was classed as inactive in [9], in assay [16], in assay [12], in assay [10], in [5] and in assay [17]. In addition, the compound was classed as inactive in assay [14] and in assay [3].

With `Oc1ccc(Cl)cc1Cl`, in assay [16], the result was inactive.

Take `CCCCCCOC(=O)c1ccccc1C(=O)OCCCCCC`: the call in [13] was inactive.
